Source: PubChem BioAssay
For some of these results: Measured potencies and affinities stand elsewhere. Activity calls are given as the source filed them. Unless noted, no rule for the calls is given here.

Experiments:
[1] = antimalarial activity against Dd2 strain (AID 2302;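 active = growth inhibition above 50% at the single 2 µM test dose, taken to imply half-maximal potency below 2 µM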;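 also: 0% = DMSO untreated growth and 100% = chloroquine plus artemisinin killed control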); conditions: P. falciparum Dd2 in RBCs, LDH growth readout, 72 h; at 2 µM; hits give high values
[2] = human hepatoma cell viability loss – ATP luminescence, cytotoxicity control for P. falciparum antimalarial project, primary screen (AID 2303;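 active = inhibition above 50%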;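 also: 0% = DMSO wells and 100% = digitonin-killed cells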); conditions: HepG2 viability, 24-48 h, at 10 µM, hits give high values
[3] = biological target: L-lactate dehydrogenase (Plasmodium falciparum (isolate CDC / Honduras)) (UniProt Q27743); assay: PfLDH activity inhibition – cell lysate, 3D7 strain, counter-screen for P. falciparum growth inhibition project (AID 2304);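 also: 0% = vehicle and 100% = reference inhibitor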; conditions: P. falciparum 3D7 crude extract, LDH APAD/NBT absorbance; at 2 µM; hits give high values
[4] = inhibition of 3D7 malaria parasite growth – strain 3D7 (AID 2306);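 also: 0% = DMSO wells and 100% = chloroquine plus artemisinin control wells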; conditions: P. falciparum 3D7 erythrocytic growth, LDH absorbance, 72 h; at 2 µM; hits give high values
[5] = biological target: Calcium-dependent protein kinase 1 (Plasmodium falciparum (isolate 3D7)) (UniProt P62344); assay: PfCDPK1 kinase inhibitors, biochemical, TCAMS library (AID 1159585; cut-off not given, nearly all actives have IC50 up to about 0.98 µM;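 also: inhibitors leave more ATP so luminescence rises with inhibition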); conditions: recombinant PfCDPK1, Kinase-Glo ATP depletion luminescence
[6] = biological target: Plasmodium falciparum protein kinase 6 (PK6, PF3D7_1337100) (UniProt Q8IDW1); assay: PfPK6 kinase inhibitors, biochemical, TCAMS library (AID 1159586); conditions: recombinant PfPK6, Kinase-Glo ATP depletion luminescence
[7] = biological target: Protein kinase 7 (PK7), Plasmodium falciparum 3D7 (PF3D7_0213400) (UniProt Q7YTF7); assay: inhibition of Plasmodium PK7 catalytic activity – biochemical, TCAMS antimalarial set, Kinase-Glo luminescence (AID 1159587); conditions: recombinant PfPK7, Kinase-Glo ATP depletion luminescence
[8] = biological target: Calcium-dependent protein kinase 4 (Plasmodium falciparum (isolate 3D7)) (UniProt Q8IBS5); assay: PfCDPK4 kinase inhibitors, biochemical, TCAMS library (AID 1159588; cut-off not given, nearly all actives have IC50 up to about 0.91 µM); conditions: recombinant PfCDPK4, Kinase-Glo ATP depletion luminescence
Calcium-dependent protein kinase 4 (Plasmodium falciparum (isolate 3D7)), sequence (Q8IBS5 whole entry, looked up): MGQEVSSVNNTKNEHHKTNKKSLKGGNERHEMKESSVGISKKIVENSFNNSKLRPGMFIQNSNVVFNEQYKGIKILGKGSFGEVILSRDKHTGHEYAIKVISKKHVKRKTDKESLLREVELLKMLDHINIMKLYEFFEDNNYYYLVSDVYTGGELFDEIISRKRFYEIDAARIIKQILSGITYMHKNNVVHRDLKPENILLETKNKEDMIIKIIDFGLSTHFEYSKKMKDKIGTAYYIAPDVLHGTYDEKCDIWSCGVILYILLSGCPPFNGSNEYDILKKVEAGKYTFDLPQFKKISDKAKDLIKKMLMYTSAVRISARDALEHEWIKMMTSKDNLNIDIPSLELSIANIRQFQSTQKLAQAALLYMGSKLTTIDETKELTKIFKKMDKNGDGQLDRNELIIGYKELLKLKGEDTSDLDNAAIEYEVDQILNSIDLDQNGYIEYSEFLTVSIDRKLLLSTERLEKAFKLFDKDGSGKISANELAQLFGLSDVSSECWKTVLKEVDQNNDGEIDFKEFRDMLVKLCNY

Calcium-dependent protein kinase 1 (Plasmodium falciparum (isolate 3D7)), sequence (P62344 whole entry, looked up): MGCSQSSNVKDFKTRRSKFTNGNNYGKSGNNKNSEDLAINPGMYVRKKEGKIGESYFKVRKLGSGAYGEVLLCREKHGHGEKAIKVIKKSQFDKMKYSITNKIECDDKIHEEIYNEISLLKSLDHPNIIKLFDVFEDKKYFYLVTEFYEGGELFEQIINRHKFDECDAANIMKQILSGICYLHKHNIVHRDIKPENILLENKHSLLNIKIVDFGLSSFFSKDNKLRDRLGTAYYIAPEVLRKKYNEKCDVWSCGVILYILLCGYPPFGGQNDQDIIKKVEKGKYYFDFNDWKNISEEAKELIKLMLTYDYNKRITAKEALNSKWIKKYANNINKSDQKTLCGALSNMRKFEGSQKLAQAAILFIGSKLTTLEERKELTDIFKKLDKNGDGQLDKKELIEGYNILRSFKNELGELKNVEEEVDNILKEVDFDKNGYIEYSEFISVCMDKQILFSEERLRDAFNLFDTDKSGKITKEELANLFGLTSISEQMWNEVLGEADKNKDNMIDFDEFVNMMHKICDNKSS
Protein kinase 7 (PK7), Plasmodium falciparum 3D7 (PF3D7_0213400), sequence (Q7YTF7 1-343): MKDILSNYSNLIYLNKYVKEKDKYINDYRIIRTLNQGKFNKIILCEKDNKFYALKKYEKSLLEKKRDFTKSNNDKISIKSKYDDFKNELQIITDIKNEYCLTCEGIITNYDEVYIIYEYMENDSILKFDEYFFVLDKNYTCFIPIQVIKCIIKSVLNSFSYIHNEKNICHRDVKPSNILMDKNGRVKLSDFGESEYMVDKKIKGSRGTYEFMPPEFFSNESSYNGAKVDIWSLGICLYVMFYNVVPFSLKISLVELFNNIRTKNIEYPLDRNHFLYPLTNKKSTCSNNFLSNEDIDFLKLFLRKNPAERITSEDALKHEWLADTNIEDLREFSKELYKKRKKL
Plasmodium falciparum protein kinase 6 (PK6, PF3D7_1337100), sequence (Q8IDW1 1-305): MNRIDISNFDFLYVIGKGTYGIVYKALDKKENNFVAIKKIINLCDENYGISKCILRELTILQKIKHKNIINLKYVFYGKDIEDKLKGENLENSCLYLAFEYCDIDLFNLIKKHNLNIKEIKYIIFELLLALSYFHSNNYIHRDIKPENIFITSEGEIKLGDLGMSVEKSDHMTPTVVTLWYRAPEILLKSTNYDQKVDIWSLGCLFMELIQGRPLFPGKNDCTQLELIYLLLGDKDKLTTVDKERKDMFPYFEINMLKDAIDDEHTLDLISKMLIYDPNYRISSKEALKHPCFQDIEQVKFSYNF
L-lactate dehydrogenase (Plasmodium falciparum (isolate CDC / Honduras)), sequence (Q27743 whole entry, looked up): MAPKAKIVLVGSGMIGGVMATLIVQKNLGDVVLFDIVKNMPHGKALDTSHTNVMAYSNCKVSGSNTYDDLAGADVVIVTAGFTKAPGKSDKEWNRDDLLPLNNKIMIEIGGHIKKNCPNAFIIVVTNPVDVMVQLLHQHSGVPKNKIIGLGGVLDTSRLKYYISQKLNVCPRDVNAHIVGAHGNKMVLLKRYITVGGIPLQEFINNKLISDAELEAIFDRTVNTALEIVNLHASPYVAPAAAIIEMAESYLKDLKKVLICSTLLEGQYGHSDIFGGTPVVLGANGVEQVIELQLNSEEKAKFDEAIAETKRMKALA

Cc1noc(C)c1-c1cccc(C(=O)NC2CCN(CCNC(=O)C(c3ccccc3)c3ccccc3)CC2)c1
inactive: inhibition [2] 27% | inhibition [3] 5% | outcome [5] | outcome [6] | outcome [7] | outcome [8]
active: growth inhibition [1] 74% | growth inhibition [4] 85%

CCOC(=O)NC1=NC(C)(C)N(OCc2cccc3c2ccc2ccccc23)C(NC(=O)OCC)=N1
active: growth inhibition [4] 98%
inactive: growth inhibition [1] 3% | inhibition [2] 3% | inhibition [3] 4% | outcome [5] | outcome [6] | outcome [7] | outcome [8]

COc1cc(-c2ccccc2)ccc1C(=O)Nc1ccc2c(c1)N(C)CCC2
active: growth inhibition [1] 75% | growth inhibition [4] 85%
inactive: inhibition [2] 15% | inhibition [3] -4% | outcome [5] | outcome [6] | outcome [7] | outcome [8]

CC(C)Cc1nc2nc(N)nc(N)c2cc1C(C)C
inactive: growth inhibition [1] 3% | inhibition [3] 4% | outcome [5] | outcome [6] | outcome [7] | outcome [8]
active: inhibition [2] 67% | growth inhibition [4] 96%

COc1cc(OC)c2c(C)cc(NCCCN3CCOCC3)nc2c1
active: growth inhibition [4] 99%
inactive: growth inhibition [1] 3% | inhibition [2] 6% | inhibition [3] 0% | outcome [5] | outcome [6] | outcome [7] | outcome [8]

CCOc1ccc(Nc2nc(N)c3ccccc3n2)cc1
inactive: growth inhibition [1] 6% | inhibition [2] 28% | inhibition [3] 2% | outcome [5] | outcome [6] | outcome [7] | outcome [8]
active: growth inhibition [4] 90%

Cc1cc(N2CCN(CC3CCCCC3)CC2)nc(Nc2ccc(Br)cc2)n1
active: growth inhibition [4] 91%
inactive: growth inhibition [1] 16% | inhibition [2] -1% | inhibition [3] -6% | outcome [5] | outcome [6] | outcome [7] | outcome [8]

COc1ccc2c(NN=Cc3cccc(F)c3)ccnc2c1
active: growth inhibition [1] 95% | growth inhibition [4] 101%
inactive: inhibition [2] 49% | inhibition [3] -5% | outcome [5] | outcome [6] | outcome [7] | outcome [8]

CCN(Cc1ccccc1)C1CCN(Cc2cc(Br)ccc2O)CC1
inactive: inhibition [2] 6% | inhibition [3] -1% | outcome [5] | outcome [6] | outcome [7] | outcome [8]
active: growth inhibition [1] 97% | growth inhibition [4] 97%

CCOc1ccccc1CNc1nccc(NCc2ccc(Cl)cc2Cl)n1
inactive: inhibition [2] 26% | inhibition [3] -3% | outcome [5] | outcome [6] | outcome [7] | outcome [8]
active: growth inhibition [1] 58% | growth inhibition [4] 83%

Clc1cccc(C23N=C(Nc4nc5ccccc5[nH]4)NC2(c2ccccc2)NC(Nc2nc4ccccc4[nH]2)=N3)c1 (stereo not drawn)
inactive: inhibition [2] -3% | inhibition [3] -3% | outcome [5] | outcome [6] | outcome [7] | outcome [8]
active: growth inhibition [1] 88% | growth inhibition [4] 85%

CN1CCN(CCCN(Cc2ccc(-c3ccc(CNCc4ccc5c(c4)OCO5)cc3)cc2)C(=O)Nc2ccccc2)CC1
active: growth inhibition [1] 77% | growth inhibition [4] 94%
inactive: inhibition [2] 36% | inhibition [3] -3% | outcome [5] | outcome [6] | outcome [7] | outcome [8]

Cc1cccc2[nH]c(-c3ccc(-c4cccc(NC(=O)CN5CCN(C)CC5)c4)s3)nc12
active: growth inhibition [1] 51% | growth inhibition [4] 96%
inactive: inhibition [2] 7% | inhibition [3] -3% | outcome [5] | outcome [6] | outcome [7] | outcome [8]

Cc1nc2c(=O)sc3ccccc3c2n1Cc1ccccc1
inactive: growth inhibition [1] 26% | inhibition [2] -1% | inhibition [3] 1% | outcome [5] | outcome [6] | outcome [7] | outcome [8]
active: growth inhibition [4] 95%

Cc1nc(-c2nc(NCc3ccncc3)ncc2-c2ccsc2)sc1C
active: growth inhibition [1] 83% | growth inhibition [4] 91%
inactive: inhibition [2] 8% | inhibition [3] 2% | outcome [5] | outcome [6] | outcome [7] | outcome [8]

N#Cc1ccc(CNCCCCCCNCc2ccc(C#N)c3ccccc23)c2ccccc12
active: growth inhibition [1] 96% | inhibition [2] 51% | growth inhibition [4] 102%
inactive: inhibition [3] -3% | outcome [5] | outcome [6] | outcome [7] | outcome [8]

CN(C)CCN(C)Cc1ccc(-c2ccc(NC(=O)c3cccc(C#N)c3)cc2)cc1
inactive: growth inhibition [1] 49% | inhibition [2] 20% | inhibition [3] 2% | outcome [5] | outcome [6] | outcome [7] | outcome [8]
active: growth inhibition [4] 89%

S=C(NCCc1ccccc1)Nc1ccc2ncsc2c1
active: growth inhibition [4] 96%
inactive: growth inhibition [1] 3% | inhibition [2] -20% | inhibition [3] -3% | outcome [5] | outcome [6] | outcome [7] | outcome [8]

CCCCCCCN1CC[C@@H](CCCc2ccnc3ccc(OCCCCNC(N)=O)cc23)[C@@H](CC)C1
inactive: growth inhibition [1] 18% | inhibition [2] 41% | inhibition [3] -3% | outcome [5] | outcome [6] | outcome [7] | outcome [8]
active: growth inhibition [4] 93%

Cn1c(NC2=NC3(c4ccccn4)N=C(Nc4nc5ccccc5n4C)NC3(c3ccccn3)N2)nc2ccccc21 (stereo not drawn)
active: growth inhibition [4] 99%
inactive: growth inhibition [1] 44% | inhibition [2] 12% | inhibition [3] 0% | outcome [5] | outcome [6] | outcome [7] | outcome [8]

CC1CN(Cc2cccc(F)c2)CCN1c1ccc(NC(=O)c2cccs2)cc1 (stereo not drawn)
active: growth inhibition [1] 96% | growth inhibition [4] 96%
inactive: inhibition [2] -1% | inhibition [3] -2% | outcome [5] | outcome [6] | outcome [7] | outcome [8]

CCC(CC)(Cc1ccccc1)NC(=O)[C@H](CC(C)C)Nc1ccc(C#N)c2ccccc12
inactive: inhibition [3] -1% | outcome [5] | outcome [6] | outcome [7] | outcome [8]
active: growth inhibition [1] 73% | inhibition [2] 57% | growth inhibition [4] 90%

Cc1cccc(NC(=O)c2ccc(C(=O)NC3CCN(CC4CCCCC4)C3)cc2)c1 (stereo not drawn)
active: growth inhibition [4] 88%
inactive: growth inhibition [1] 3% | inhibition [2] 17% | inhibition [3] -3% | outcome [5] | outcome [6] | outcome [7] | outcome [8]

CS(=O)(=O)c1ccc(CNCc2cccc(-c3ccc(-c4nc5ccc(C(F)(F)F)cc5[nH]4)cc3)c2)cc1
active: growth inhibition [1] 96% | growth inhibition [4] 101%
inactive: inhibition [2] 31% | inhibition [3] 4% | outcome [5] | outcome [6] | outcome [7] | outcome [8]

Cc1cc(=O)c2cc(-c3ccc(OC(F)(F)F)cc3)ccc2[nH]1
active: growth inhibition [1] 95% | growth inhibition [4] 96%
inactive: inhibition [2] -3% | inhibition [3] 3% | outcome [5] | outcome [6] | outcome [7] | outcome [8]

COc1cc2c(Nc3cccc(NC(=O)c4ccccc4)c3)ncnc2cc1OCCCN1CCOCC1
inactive: inhibition [2] -14% | inhibition [3] 5% | outcome [5] | outcome [6] | outcome [7] | outcome [8]
active: growth inhibition [1] 100% | growth inhibition [4] 101%

CNc1ccc(CNCc2cccc(-c3ccc(-c4nc5ccc(C(F)(F)F)cc5[nH]4)cc3)c2)cc1
active: growth inhibition [1] 100% | growth inhibition [4] 101%
inactive: inhibition [2] 21% | inhibition [3] 0% | outcome [5] | outcome [6] | outcome [7] | outcome [8]

CC(C)COc1ccc(Cl)cc1Cc1nc(-c2nc3c(CN4CCN(C)CC4)cccc3[nH]2)cs1
active: growth inhibition [4] 99%
inactive: growth inhibition [1] 30% | inhibition [2] 15% | inhibition [3] -2% | outcome [5] | outcome [6] | outcome [7] | outcome [8]

COc1cc2c(cc1N1CCN(C)CC1)N(C(=O)Nc1ccc(-c3ccncc3)c(Cl)c1Cl)CC2
inactive: growth inhibition [1] 4% | inhibition [2] 10% | inhibition [3] -6% | outcome [5] | outcome [6] | outcome [7] | outcome [8]
active: growth inhibition [4] 102%

CCCN1CCN(CCCNc2c3ccccc3nc3ccccc23)CC1
active: growth inhibition [4] 99%
inactive: growth inhibition [1] -1% | inhibition [2] 36% | inhibition [3] -7% | outcome [5] | outcome [6] | outcome [7] | outcome [8]

CCn1cc(C=C2Oc3c(ccc(O)c3CN3CCCCC3)C2=O)c2cc(OC)ccc21
active: growth inhibition [1] 99% | growth inhibition [4] 99%
inactive: inhibition [2] -9% | inhibition [3] -1% | outcome [5] | outcome [6] | outcome [7] | outcome [8]

CCn1c(Sc2ccc(C#N)c([N+](=O)[O-])c2)nnc1-c1cccc(Cl)c1
active: growth inhibition [1] 88% | growth inhibition [4] 95%
inactive: inhibition [2] -5% | inhibition [3] -2% | outcome [5] | outcome [6] | outcome [7] | outcome [8]

CCc1sc(-c2cc(Cl)ccc2OC)nc1C(=O)NCCN1CCCCC1
inactive: growth inhibition [1] 28% | inhibition [2] 3% | inhibition [3] 2% | outcome [5] | outcome [6] | outcome [7] | outcome [8]
active: growth inhibition [4] 100%

Cc1cc(C(=O)Nc2ccc(-c3ccccc3)cc2)no1
active: growth inhibition [1] 94% | growth inhibition [4] 90%
inactive: inhibition [2] 6% | inhibition [3] -3% | outcome [5] | outcome [6] | outcome [7] | outcome [8]

O=C(Nc1cccc(CN2CCCN(Cc3cccc(O)c3)CC2)c1)c1ccc(-c2ccccc2)cc1
inactive: inhibition [2] 28% | inhibition [3] 3% | outcome [5] | outcome [6] | outcome [7] | outcome [8]
active: growth inhibition [1] 66% | growth inhibition [4] 101%

Cc1cc2nc(-c3ccc(C(=O)NCc4ccc(C(C)(C)C)cc4)cc3)[nH]c2cc1C
active: growth inhibition [1] 59% | growth inhibition [4] 101%
inactive: inhibition [2] 3% | inhibition [3] -3% | outcome [5] | outcome [6] | outcome [7] | outcome [8]

COc1ccc(OCC(O)CN(Cc2ccccc2OC)C(=O)Nc2ccc(Br)cc2)cc1 (stereo not drawn)
active: growth inhibition [4] 97%
inactive: growth inhibition [1] 2% | inhibition [2] 8% | inhibition [3] 0% | outcome [5] | outcome [6] | outcome [7] | outcome [8]

Nc1nc(N)c2cc(NC(=O)c3ccc(Cl)c(Cl)c3)ccc2n1
inactive: inhibition [3] 1% | outcome [5] | outcome [6] | outcome [7] | outcome [8]
active: growth inhibition [1] 83% | inhibition [2] 100% | growth inhibition [4] 100%

CCc1ccc2c(c1O)CCN(C)C2Cc1ccccc1Cl (stereo not drawn)
active: growth inhibition [1] 99% | growth inhibition [4] 99%
inactive: inhibition [2] 13% | inhibition [3] -3% | outcome [5] | outcome [6] | outcome [7] | outcome [8]

NCc1ccc(CNCc2cccc(-c3cccc(-c4nc5ccccc5[nH]4)c3)c2)cc1
active: growth inhibition [4] 101%
inactive: growth inhibition [1] 11% | inhibition [2] 7% | inhibition [3] -7% | outcome [5] | outcome [6] | outcome [7] | outcome [8]

CN1CCN(Cc2ccc(-c3ccc4ncnc(Nc5ccc(OCc6ccccc6)cc5)c4c3)o2)CC1
inactive: inhibition [2] 9% | inhibition [3] 2% | outcome [5] | outcome [6] | outcome [7] | outcome [8]
active: growth inhibition [1] 90% | growth inhibition [4] 97%
